Laboratory results reported in PubChem BioAssay (NCATS).
Unmarked numbers belong to inactive results. Inconclusive results are not listed. Entries that show only a call come without a potency. Activity calls are given as the source filed them. Unless noted, calls come from the whole dose curve; as a rule, active = well fitted curve in the direction sought with a large enough effect; inconclusive = small, poorly fitted or top-dose-only effect, or another doubt; inactive = no such curve, though single readings can be large; an effect the other way counts as inactive or inconclusive.

Columns and labels:
[1] = Viability counterscreen for antagonist of constitutive androstane receptor (CAR) against the NCATS DSHEA and TCM libraries (AID 1794837);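 note: compound exposure lasted 24 h before viability reading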
How it was run: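 Fluorescence from CellTiter-Fluor reports live-cell protease activity in HepG2-CYP2B6-hCAR cells treated for 24 h with substances alongside 48 uM CITCO.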

[2] = Viability counterscreen for agonist of constitutive androstane receptor (CAR) against the NCATS DSHEA and TCM libraries (AID 1794838);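 note: cells exposed to compound for 24 h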
How it was run: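 In agonist mode, PK11195 is added at 0.75 uM final to HepG2-CYP2B6-hCAR cells dosed with test substances. Cultures incubate 24 h at 37C before a protease-based fluorogenic viability readout.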

[3] = target: Nuclear receptor subfamily 1 group I member 3 (Homo sapiens) (UniProt Q14994); assay: Primary qHTS for agonist of constitutive androstane receptor (CAR) against the NCATS DSHEA and TCM libraries (AID 1794839); note: potency is the fitted concentration of half-maximal effect
How it was run: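 Cells stably carrying hCAR and a CYP2B6 reporter (HepG2 background) are seeded and allowed 5 h to adhere. Substances at multiple concentrations are added alongside 0.75 µM PK11195, and luciferase signal is measured after 24 h.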

[4] = HepG2 viability counterscreen (readout 2: ATP content) against the NCATS DSHEA and TCM libraries (AID 1794840);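 note: HepG2 cells exposed to substances for about 24 h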
How it was run: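 Cytotoxicity was assessed in HepG2 cells plated at 1,000 cells/well and exposed for about 24 hours to a concentration series. Protease activity and ATP content were measured sequentially in each well.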

[5] = target: Cytochrome P450 3A4 (Homo sapiens) (UniProt P08684); assay: qHTS for inhibitors of CYP3A4 against the NCATS DSHEA and TCM libraries (AID 1919971); note: potency is the fitted concentration of half-maximal effect
How it was run: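 Light output from converted D-luciferin reports remaining CYP activity. Compounds preincubate with enzyme and substrate for 15 min; NADPH regeneration (1x final) runs the reaction for 30-45 min.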

[6] = target: Cytochrome P450 2D6 (Homo sapiens) (UniProt P10635); assay: qHTS for inhibitors of CYP2D6 against the NCATS DSHEA and TCM libraries (AID 1919972); note: potency is the fitted concentration of half-maximal effect
How it was run: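 Steps: enzyme plus luciferin substrate dispensed; test substances pinned; 15 min RT; 1x NADPH regenerating solution added, 30–45 min RT protected from light; detection reagent, 30 min RT; luminescence measured. Minus-enzyme wells as background.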

[7] = KB-3-1 P-gp reporter qHTS against the NCATS DSHEA and TCM libraries (AID 1919975)
How it was run: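 72 h exposure of KB-3-1 cells (DMEM, 10% FBS) to DSHEA/TCM samples, concentration-response; cell viability measured as CellTiter-Glo luminescence after 30 min at room temperature.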

[8] = target: Cytochrome P450 1A2 (Homo sapiens) (UniProt P05177); assay: qHTS for inhibitors of CYPIA2 against the NCATS DSHEA and TCM libraries (AID 1919976); note: potency is the fitted concentration of half-maximal effect
How it was run: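 In this quantitative HTS, inhibition of recombinant human CYP1A2 was measured as loss of luciferin-derived luminescence. Turnover ran 30-45 min at RT after NADPH regeneration solution was added.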

[9] = qHTS Counterscreen for compound interference against the NCATS DSHEA and TCM libraries (AID 1919978); conditions: firefly luciferase detection reagent interference, luminescence
How it was run: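 Read-out is luminescence after 30 min at RT with luciferin detection reagent. Before that, compounds (19.5 nM to 39.8 uM final) sat 15 min at RT with 1 uM D-luciferin or 100 mM potassium phosphate buffer. PTC124 served as intraplate control.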

[10] = Dual reporter qHTS for agonist of Pregnane X Receptor (hPXR) against the NCATS DSHEA and TCM libraries: Fluorescence readout (AID 1920058)
How it was run: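 Measures viability of the PXR reporter HepG2 line by protease-substrate fluorescence (405/540 nm), taken 1 h after CellTiter-Fluor addition. Substances are tested as concentration series over a ~24 h exposure, with rifampicin as agonist control.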

[11] = target: Nuclear receptor subfamily 1 group I member 2 (Homo sapiens) (UniProt O75469); assay: Dual reporter qHTS for antagonist of Pregnane X Receptor (hPXR) against the NCATS DSHEA and TCM libraries: Luminescence Readout (AID 1920060);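 note: HepG2 cells carrying hPXR luciferase reporter stimulated with rifampicin at 2 µM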
How it was run: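 In antagonist mode, 2 uM rifampicin was added to hPXR-Luc HepG2 cells alongside test substances, incubated 24 h at 37 C; luminescence gave reporter activity, and CellTiter-Fluor fluorescence (405/540 nm) gave viability.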

[12] = target: Nuclear receptor subfamily 1 group I member 2 (Homo sapiens) (UniProt O75469); assay: Dual reporter qHTS for agonist of Pregnane X Receptor (hPXR) against the NCATS DSHEA and TCM libraries: Luminescence readout (AID 1920059)
How it was run: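 Luminescent PXR reporter read (ONE-Glo) after a CellTiter-Fluor viability read, following 24 h, 37C treatment of HepG2 cells stably carrying hPXR-Luc.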

[13] = target: Mitogen-activated protein kinase 10 (Mus musculus) (UniProt Q61831); assay: JNK3 AlphaScreen Assay (AID 530; active = well fitted curve in either direction with a large enough effect, not every such curve was filed as active;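 note: kinase came from lysate of stimulated human HepG2 cells; signal reports phosphorylation of biotinylated GST-cJun 1-79 at Ser73 with 10 µM ATP; series mostly up to about 57 µM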)
How it was run: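 Room-temperature AlphaScreen kinase assay; pre-activated HepG2 lysate as JNK3 source, biotin-GST-cJun(1-79) substrate, 10 uM ATP, compound 15 min preincubation.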

Sequence of Cytochrome P450 3A4 (Homo sapiens) (P08684 whole entry, looked up): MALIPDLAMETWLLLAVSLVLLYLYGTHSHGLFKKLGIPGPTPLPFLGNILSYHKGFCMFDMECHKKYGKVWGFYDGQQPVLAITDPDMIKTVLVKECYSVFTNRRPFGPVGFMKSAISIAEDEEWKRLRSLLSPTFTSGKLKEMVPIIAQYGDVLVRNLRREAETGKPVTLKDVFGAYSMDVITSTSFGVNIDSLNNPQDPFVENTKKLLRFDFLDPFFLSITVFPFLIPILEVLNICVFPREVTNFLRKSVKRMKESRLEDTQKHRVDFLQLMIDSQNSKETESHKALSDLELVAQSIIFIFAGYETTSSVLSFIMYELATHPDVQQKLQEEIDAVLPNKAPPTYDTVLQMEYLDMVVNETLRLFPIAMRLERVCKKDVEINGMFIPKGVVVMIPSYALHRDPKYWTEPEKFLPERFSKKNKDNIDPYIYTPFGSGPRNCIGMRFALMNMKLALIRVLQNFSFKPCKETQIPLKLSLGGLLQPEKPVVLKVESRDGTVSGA
Sequence of Nuclear receptor subfamily 1 group I member 3 (Homo sapiens) (Q14994 whole entry, looked up): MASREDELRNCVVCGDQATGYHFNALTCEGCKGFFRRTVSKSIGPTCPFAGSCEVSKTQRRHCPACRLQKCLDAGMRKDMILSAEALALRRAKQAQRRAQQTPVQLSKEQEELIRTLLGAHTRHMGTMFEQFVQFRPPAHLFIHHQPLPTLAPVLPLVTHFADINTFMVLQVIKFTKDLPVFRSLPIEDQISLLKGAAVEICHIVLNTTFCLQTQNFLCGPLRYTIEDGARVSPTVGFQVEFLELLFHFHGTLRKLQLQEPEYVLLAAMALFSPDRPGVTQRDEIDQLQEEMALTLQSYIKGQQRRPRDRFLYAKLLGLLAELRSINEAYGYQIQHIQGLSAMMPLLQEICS
Sequence of Nuclear receptor subfamily 1 group I member 2 (Homo sapiens) (O75469 whole entry, looked up): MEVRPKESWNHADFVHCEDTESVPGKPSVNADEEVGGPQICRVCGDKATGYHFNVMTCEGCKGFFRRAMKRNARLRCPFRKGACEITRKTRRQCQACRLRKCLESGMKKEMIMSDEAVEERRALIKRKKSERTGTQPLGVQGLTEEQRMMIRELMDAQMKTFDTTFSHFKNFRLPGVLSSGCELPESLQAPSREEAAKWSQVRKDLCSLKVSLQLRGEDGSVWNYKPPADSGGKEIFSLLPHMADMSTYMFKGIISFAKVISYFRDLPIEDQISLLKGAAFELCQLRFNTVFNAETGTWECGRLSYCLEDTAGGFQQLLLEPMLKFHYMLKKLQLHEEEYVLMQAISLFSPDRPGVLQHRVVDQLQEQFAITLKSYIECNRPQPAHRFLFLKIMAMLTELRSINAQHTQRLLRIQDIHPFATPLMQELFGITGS
Sequence of Cytochrome P450 1A2 (Homo sapiens) (P05177 whole entry, looked up): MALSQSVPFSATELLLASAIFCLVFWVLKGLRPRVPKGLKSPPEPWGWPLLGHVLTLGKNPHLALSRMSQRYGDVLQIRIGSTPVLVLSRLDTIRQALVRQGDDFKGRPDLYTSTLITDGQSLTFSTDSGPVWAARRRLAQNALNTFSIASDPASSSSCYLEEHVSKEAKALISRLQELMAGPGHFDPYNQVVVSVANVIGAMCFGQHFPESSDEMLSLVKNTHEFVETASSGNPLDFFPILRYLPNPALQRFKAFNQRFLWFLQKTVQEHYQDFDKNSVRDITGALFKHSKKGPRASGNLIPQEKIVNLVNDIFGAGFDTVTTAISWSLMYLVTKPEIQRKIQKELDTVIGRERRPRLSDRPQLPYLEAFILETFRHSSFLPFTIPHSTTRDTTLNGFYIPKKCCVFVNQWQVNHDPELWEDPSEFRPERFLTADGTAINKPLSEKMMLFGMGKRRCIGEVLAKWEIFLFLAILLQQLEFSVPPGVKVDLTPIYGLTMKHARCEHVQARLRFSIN
Sequence of Cytochrome P450 2D6 (Homo sapiens) (P10635 whole entry, looked up): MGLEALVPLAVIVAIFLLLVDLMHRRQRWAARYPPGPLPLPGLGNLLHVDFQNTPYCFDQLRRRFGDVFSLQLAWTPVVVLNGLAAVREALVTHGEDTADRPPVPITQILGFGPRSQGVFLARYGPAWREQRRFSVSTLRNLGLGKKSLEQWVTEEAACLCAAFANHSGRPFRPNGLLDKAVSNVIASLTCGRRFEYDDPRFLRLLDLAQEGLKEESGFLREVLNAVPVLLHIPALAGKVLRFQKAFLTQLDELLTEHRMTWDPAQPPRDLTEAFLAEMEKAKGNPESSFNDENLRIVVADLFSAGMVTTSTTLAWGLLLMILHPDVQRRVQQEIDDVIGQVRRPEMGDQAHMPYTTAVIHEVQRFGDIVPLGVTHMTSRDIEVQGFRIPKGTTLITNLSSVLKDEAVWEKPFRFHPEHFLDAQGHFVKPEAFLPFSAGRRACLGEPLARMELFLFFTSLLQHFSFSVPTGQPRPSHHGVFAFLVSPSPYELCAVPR

SMILES | outcome [1] | outcome [2] | Potency [3] | outcome [4] | Potency [5] | Potency [6] | outcome [7] | Potency [8] | max response [9] [%] | outcome [10] | outcome [11] | Potency [12] | Potency [13]
CC1=CC[C@H](C(C)C)C=C1 | inactive | inactive | inactive | inactive | 35.5 µM (active) | inactive | inactive | inactive | 0.517 | inactive | inactive | – | –
C[C@@H]1OC(O[C@H]2[C@H](O)[C@@H](O)[C@H](OC[C@H]3O[C@@H](OC(=O)[C@]45CCC(C)(C)C[C@@H]4C4=CCC6[C@@]7(C)CC[C@H](OC8OC[C@H](O)[C@H](O)[C@H]8OC8O[C@@H](C)[C@H](O)[C@@H](O)[C@H]8O)[C@@](C)(CO)C7CC[C@@]6(C)[C@]4(C)CC5)[C@H](O)[C@@H](O)[C@@H]3O)O[C@@H]2CO)[C@H](O)[C@H](O)[C@H]1O (stereo not given in full) | inactive | inactive | inactive | inactive | inactive | – | inactive | inactive | -2.4 | inactive | inactive | inactive | –
O[C@@H]1[C@@H](O)[C@H](OC/C=C/c2ccccc2)O[C@H](CO[C@@H]2OC[C@H](O)[C@H](O)[C@H]2O)[C@H]1O | inactive | inactive | inactive | inactive | inactive | inactive | inactive | inactive | 4.06 | inactive | inactive | inactive | –
CC(C)c1ccc(C=O)cc1 | inactive | inactive | inactive | inactive | inactive | inactive | inactive | inactive | -3.36 | inactive | inactive | inactive | –
C=C(C)C(CC=C(C)C)CC12CC(CC=C(C)C)C(C)(C)C(CC=C(C)C)(C(=O)/C(=C(\O)c3ccc(O)c(O)c3)C1=O)C2=O (stereo not given) | inactive | inactive | inactive | inactive | 14.1 µM (active) | 28.2 µM (active) | – | – | 3.47 | inactive | inactive | – | –
CC(C)=CCCC(C)(OC1OC(COC2OC(CO)C(O)C2O)C(O)C(O)C1O)C1CCC2(C)C1C(O)CC1C3(C)CCC(OC4OC(CO)C(O)C(O)C4OC4OC(CO)C(O)C(O)C4O)C(C)(C)C3CCC12C (stereo not given) | inactive | inactive | inactive | inactive | inactive | inactive | inactive | inactive | 2.08 | inactive | inactive | inactive | –
CCCCCCC/C=C/C(=O)CCc1ccc(O)c(OC)c1 | inactive | inactive | inactive | inactive | 14.1 µM (active) | 10 µM (active) | inactive | 25.1 µM (active) | 6.04 | inactive | inactive | – | –
O=Cc1ccccc1O | inactive | inactive | inactive | inactive | inactive | inactive | inactive | inactive | 1.96 | inactive | inactive | inactive | –
COc1ccc(-c2coc3cc(O[C@@H]4O[C@H](CO)[C@@H](O)[C@H](O)[C@H]4O)ccc3c2=O)cc1 | inactive | inactive | 11.2 µM (active) | inactive | inactive | inactive | inactive | inactive | 3.05 | inactive | inactive | inactive | –
CCCCCCCCCCCCCC(=O)O | inactive | inactive | inactive | inactive | inactive | inactive | inactive | – | -1.78 | inactive | inactive | inactive | –
COc1ccc(/C=C/c2cc(OC)cc(=O)o2)cc1 | inactive | inactive | 14.1 µM (active) | inactive | inactive | inactive | inactive | 10 µM (active) | 0.752 | inactive | inactive | – | inactive
